# Assay results reported in the supplement of paper PMC9262897, “Low-cost anti-mycobacterial drug discovery using engineered E. coli” (Nature Communications, 2022).
# Structures can show the parent of a compound that is named as a salt. ± gives the standard deviation of the averaged measurements.
# Legend:
# Test in all cases: growth (OD600 after 10 h); higher = more growth (less inhibition)
# [1] = tested on: E. coli TESEC Alr+ wild-type control; conditions: compound 0.1 mM; raw OD600 reference: median of DMSO wells 0.241, cell-free background 0.041
# Description: (§1)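 TESEC Mtb Alr E. coli, or the Alr+ wild-type control, in 384-well plates with Prestwick library compounds at 0.1 mM and 1% DMSO, across arabinose induction levels of 1E3 to 1E7 nM. Growth is read as OD600 after 10 h at 37 °C in triplicate biological replicates.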
# E. coli TESEC Mtb Alr [2] = conditions: compound 0.1 mM
# Description: as §1
# E. coli TESEC Mtb Asd = conditions: compound 0.1 mM
# Description: (§2)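 TESEC E. coli strains in which the native enzyme is deleted and replaced by arabinose-inducible Mtb Asd, DapB, CysH or TrpD, each grown in its selective medium. Strains were screened against the Prestwick library at 0.1 mM and 1% DMSO in 384-well format at low and high arabinose induction. Growth is read as OD600 after 10 h in triplicate.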
# E. coli TESEC Mtb DapB = conditions: compound 0.1 mM
# Description: as §2
# [3] = tested on: E. coli TESEC Alr+ wild-type control; conditions: compound 0.1 mM; raw OD600 reference: median of DMSO wells 0.49, cell-free background 0.052
# Description: (§3)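 TESEC Mtb Alr E. coli (ΔaraC ΔtolC ΔentC Δalr ΔdadX, arabinose-inducible Mtb Alr) or the Alr+ wild-type control strain, grown in defined M9-fructose medium without D-alanine in 96-well plates with Prestwick library compounds at 0.1 mM and 1% DMSO. Low Alr induction is 0.1 µM arabinose and high induction is 10 mM arabinose.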
# E. coli TESEC Mtb Alr [4] = conditions: compound 0.1 mM; remark: listed apart in the source
# Description: as §3
# [5] = arabinose 1000 nM, raw OD600 reference: median of DMSO wells 0.294, cell-free background 0.041
# [6] = arabinose 10000 nM, raw OD600 reference: median of DMSO wells 0.264, cell-free background 0.041
# [7] = arabinose 100000 nM, raw OD600 reference: median of DMSO wells 0.201, cell-free background 0.041
# [8] = arabinose 1000000 nM, raw OD600 reference: median of DMSO wells 0.193, cell-free background 0.041
# [9] = arabinose 10000000 nM, raw OD600 reference: median of DMSO wells 0.146, cell-free background 0.041
# [10] = arabinose induction (level): High, raw OD600 reference: median of DMSO wells 0.331, cell-free background 0.041
# [11] = arabinose induction (level): Low, raw OD600 reference: median of DMSO wells 0.417, cell-free background 0.041
# [12] = arabinose induction (level): High, raw OD600 reference: median of DMSO wells […], cell-free background 0.041
# [13] = arabinose induction (level): Low, raw OD600 reference: median of DMSO wells 0.227, cell-free background 0.041
# [14] = arabinose 100 nM, raw OD600 reference: median of DMSO wells 0.413, cell-free background 0.052
# [15] = arabinose 10000000 nM, raw OD600 reference: median of DMSO wells […], cell-free background 0.052
SMILES,growth [1],growth (E. coli TESEC Mtb Alr [2]; [5]),growth (E. coli TESEC Mtb Alr [2]; [6]),growth (E. coli TESEC Mtb Alr [2]; [7]),growth (E. coli TESEC Mtb Alr [2]; [8]),growth (E. coli TESEC Mtb Alr [2]; [9]),growth (E. coli TESEC Mtb Asd; [10]),growth (E. coli TESEC Mtb Asd; [11]),growth (E. coli TESEC Mtb DapB; [12]),growth (E. coli TESEC Mtb DapB; [13]),growth [3],growth (E. coli TESEC Mtb Alr [4]; [14]),growth (E. coli TESEC Mtb Alr [4]; [15])
CCn1cc(C(=O)O)c(=O)c2cc(F)c(N3CCNCC3)cc21 [Norfloxacin],0.04437 ± 0.00025,0.0427 ± 0.00078,0.0398 ± 0.00098,0.0437 ± 0.00036,0.0398 ± 0.0006,0.0437 ± 0.00035,0.0546 ± 0.0041,0.0626 ± 0.0092,0.0581 ± 0.00065,0.0745 ± 0.015,0.0524 ± 0.0022,0.0551 ± 0.002,0.05117 ± 0.00047
CC1(C)S[C@@H]2[C@H](NC(=O)[C@H](N)c3ccccc3)C(=O)N2[C@H]1C(=O)O [Ampicillin trihydrate],0.235 ± 0.0072,0.279 ± 0.011,0.253 ± 0.013,0.189 ± 0.024,0.1927 ± 0.0013,0.145 ± 0.0022,0.388 ± 0.056,0.394 ± 0.066,0.205 ± 0.013,0.256 ± 0.051,0.479 ± 0.038,0.4271 ± 0.0036,0.338 ± 0.0045
CN(C)CCCN1c2ccccc2Sc2ccccc21 [Promazine hydrochloride],0.189 ± 0.0053,0.227 ± 0.011,0.2724 ± 0.002,0.192 ± 0.01,0.129 ± 0.0026,0.158 ± 0.004,0.187 ± 0.03,0.261 ± 0.023,0.195 ± 0.017,0.254 ± 0.033,0.523 ± 0.031,0.415 ± 0.0068,0.273 ± 0.0038
COC(=O)CCc1ccc(OCC(O)CNC(C)C)cc1 (configuration not stated) [Esmolol hydrochloride],0.234 ± 0.014,0.295 ± 0.018,0.2542 ± 0.00042,0.218 ± 0.0079,0.195 ± 0.0068,0.129 ± 0.0016,0.242 ± 0.013,0.432 ± 0.022,0.195 ± 0.0058,0.227 ± 0.019,0.431 ± 0.019,0.405 ± 0.015,0.388 ± 0.021
CC(C(=O)O)c1ccc2c(c1)Cc1cccnc1O2 (configuration not stated) [Pranoprofen],0.238 ± 0.0049,0.302 ± 0.013,0.271 ± 0.0097,0.192 ± 0.016,0.193 ± 0.0053,0.133 ± 0.0031,0.315 ± 0.03,0.367 ± 0.0097,0.192 ± 0.008,0.198 ± 0.013,0.4398 ± 0.0017,0.415 ± 0.0046,0.316 ± 0.012
NCCCCCC(=O)O [Aminocaproic acid],0.249 ± 0.0031,0.314 ± 0.019,0.257 ± 0.016,0.1768 ± 0.00047,0.172 ± 0.0099,0.161 ± 0.0086,0.47 ± 0.023,0.438 ± 0.028,0.206 ± 0.02,0.28 ± 0.025,0.463 ± 0.025,0.407 ± 0.017,0.354 ± 0.025
CC(C)OC(=O)C(C)(C)Oc1ccc(C(=O)c2ccc(Cl)cc2)cc1 [Fenofibrate],0.219 ± 0.0026,0.235 ± 0.015,0.245 ± 0.0051,0.143 ± 0.0063,0.0897 ± 0.0018,0.161 ± 0.0021,0.298 ± 0.013,0.397 ± 0.039,0.176 ± 0.015,0.215 ± 0.037,0.469 ± 0.026,0.401 ± 0.016,0.089 ± 0.01
N/C(=N\C(=O)c1nc(Cl)c(N)nc1N)NCc1ccccc1 [Benzamil hydrochloride],0.14 ± 0.0042,0.196 ± 0.0093,0.256 ± 0.0065,0.15 ± 0.0096,0.111 ± 0.0026,0.161 ± 0.0069,0.163 ± 0.006,0.199 ± 0.0084,0.213 ± 0.023,0.232 ± 0.013,0.502 ± 0.034,0.41 ± 0.0064,0.299 ± 0.0065
CC[C@H]1OC(=O)[C@H](C)[C@@H](O[C@H]2C[C@@](C)(OC)[C@@H](O)[C@H](C)O2)[C@H](C)[C@@H](O[C@@H]2O[C@H](C)C[C@H](N(C)C)[C@H]2O)[C@](C)(OC)C[C@@H](C)C(=O)[C@H](C)[C@@H](O)[C@]1(C)O [Clarithromycin],0.0414 ± 0.00036,0.0421 ± 0.00026,0.04 ± 0.00071,0.0426 ± 0.00059,0.041 ± 0.0018,0.0437 ± 0.0036,0.0608 ± 0.013,0.0537 ± 0.0096,0.061 ± 0.0028,0.0632 ± 0.0078,0.055 ± 0.00044,0.0576 ± 0.0015,0.0524 ± 0.00061
CN1CCN(CC(=O)N2c3ccccc3C(=O)Nc3cccnc32)CC1 [Pirenzepine dihydrochloride],0.242 ± 0.0032,0.269 ± 0.049,0.268 ± 0.013,0.193 ± 0.0071,0.177 ± 0.0037,0.148 ± 0.0028,0.28 ± 0.051,0.418 ± 0.034,0.19 ± 0.013,0.253 ± 0.038,0.531 ± 0.061,0.4155 ± 0.0034,0.334 ± 0.019
Nc1nc2ccc(OC(F)(F)F)cc2s1 [Riluzole hydrochloride],0.176 ± 0.007,0.188 ± 0.0051,0.255 ± 0.0058,0.212 ± 0.007,0.262 ± 0.016,0.194 ± 0.0031,0.388 ± 0.01,0.208 ± 0.02,0.241 ± 0.005,0.241 ± 0.0089,0.439 ± 0.011,0.415 ± 0.014,0.419 ± 0.0084
Cc1nccn1CC1CCc2c(c3ccccc3n2C)C1=O (configuration not stated) [Ondansetron Hydrochloride],0.195 ± 0.004,0.272 ± 0.0034,0.252 ± 0.0038,0.246 ± 0.0034,0.304 ± 0.014,0.146 ± 0.0028,0.432 ± 0.06,0.191 ± 0.011,0.229 ± 0.013,0.183 ± 0.004,0.526 ± 0.11,0.365 ± 0.013,0.384 ± 0.0066
CN[C@@H]1[C@H](O[C@H]2[C@H](O[C@H]3[C@H](O)[C@@H](O)[C@H](N=C(N)N)[C@@H](O)[C@@H]3N=C(N)N)O[C@@H](C)[C@]2(O)C=O)O[C@@H](CO)[C@H](O)[C@H]1O [Streptomycin sulfate],0.04117 ± 5.8e-05,0.04617 ± 0.00029,0.0396 ± 0.00055,0.04577 ± 0.00042,0.03957 ± 0.00025,0.0731 ± 0.0022,0.0611 ± 0.0021,0.0528 ± 0.00084,0.108 ± 0.048,0.0695 ± 0.0084,0.0543 ± 0.00036,0.0665 ± 0.0098,0.05093 ± 0.00012
CN[C@@H]1[C@H](O[C@H]2[C@H](O[C@H]3[C@H](O)[C@@H](O)[C@H](NC(=N)N)[C@@H](O)[C@@H]3NC(=N)N)O[C@@H](C)[C@]2(O)CO)O[C@@H](CO)[C@H](O)[C@H]1O [Dihydrostreptomycin sulfate],0.041 ± 0.0011,0.0419 ± 0.0011,0.03877 ± 0.00012,0.0454 ± 0.0053,0.0395 ± 0.0004,0.0485 ± 0.0005,0.0488 ± 0.00072,0.0499 ± 0.0017,0.0489 ± 0.00049,0.0483 ± 0.00061,0.0605 ± 0.0073,0.0553 ± 0.0036,0.0534 ± 0.00091
